Source: ChEMBL document CHEMBL1961873, “Compounds: GSK PKIS; Assays: Nanosyn kinase panel” (2012)

Tests used:
[1] = biological target: T1, Inhibitor of nuclear factor kappa-B kinase subunit epsilon (Homo sapiens) (UniProt Q14164); details: at 1 µM;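 note: reported values are averaged percent inhibition figures against human IKKε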
T1 sequence (whole entry): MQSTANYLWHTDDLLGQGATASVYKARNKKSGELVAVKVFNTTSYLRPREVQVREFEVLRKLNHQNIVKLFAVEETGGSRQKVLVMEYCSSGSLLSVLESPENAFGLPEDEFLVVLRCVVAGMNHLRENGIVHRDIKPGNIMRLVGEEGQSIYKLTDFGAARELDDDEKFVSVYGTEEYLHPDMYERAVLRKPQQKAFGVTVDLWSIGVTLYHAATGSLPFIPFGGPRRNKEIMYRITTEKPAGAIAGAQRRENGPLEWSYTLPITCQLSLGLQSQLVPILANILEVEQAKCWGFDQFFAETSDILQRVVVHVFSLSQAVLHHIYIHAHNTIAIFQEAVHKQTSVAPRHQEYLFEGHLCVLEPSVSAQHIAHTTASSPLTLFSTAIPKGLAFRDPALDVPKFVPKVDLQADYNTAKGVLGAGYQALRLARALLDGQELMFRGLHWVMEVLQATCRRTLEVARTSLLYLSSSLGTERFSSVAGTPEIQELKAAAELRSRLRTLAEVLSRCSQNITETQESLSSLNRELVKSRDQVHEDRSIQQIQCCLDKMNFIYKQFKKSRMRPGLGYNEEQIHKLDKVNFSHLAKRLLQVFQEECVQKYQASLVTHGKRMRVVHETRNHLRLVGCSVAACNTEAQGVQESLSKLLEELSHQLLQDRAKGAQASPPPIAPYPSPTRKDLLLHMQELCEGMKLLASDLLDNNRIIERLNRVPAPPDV

[2] = biological target: T2, Serine/threonine-protein kinase Nek1 (Homo sapiens) (UniProt Q96PY6); details: at 0.1 µM
T2 sequence (whole entry): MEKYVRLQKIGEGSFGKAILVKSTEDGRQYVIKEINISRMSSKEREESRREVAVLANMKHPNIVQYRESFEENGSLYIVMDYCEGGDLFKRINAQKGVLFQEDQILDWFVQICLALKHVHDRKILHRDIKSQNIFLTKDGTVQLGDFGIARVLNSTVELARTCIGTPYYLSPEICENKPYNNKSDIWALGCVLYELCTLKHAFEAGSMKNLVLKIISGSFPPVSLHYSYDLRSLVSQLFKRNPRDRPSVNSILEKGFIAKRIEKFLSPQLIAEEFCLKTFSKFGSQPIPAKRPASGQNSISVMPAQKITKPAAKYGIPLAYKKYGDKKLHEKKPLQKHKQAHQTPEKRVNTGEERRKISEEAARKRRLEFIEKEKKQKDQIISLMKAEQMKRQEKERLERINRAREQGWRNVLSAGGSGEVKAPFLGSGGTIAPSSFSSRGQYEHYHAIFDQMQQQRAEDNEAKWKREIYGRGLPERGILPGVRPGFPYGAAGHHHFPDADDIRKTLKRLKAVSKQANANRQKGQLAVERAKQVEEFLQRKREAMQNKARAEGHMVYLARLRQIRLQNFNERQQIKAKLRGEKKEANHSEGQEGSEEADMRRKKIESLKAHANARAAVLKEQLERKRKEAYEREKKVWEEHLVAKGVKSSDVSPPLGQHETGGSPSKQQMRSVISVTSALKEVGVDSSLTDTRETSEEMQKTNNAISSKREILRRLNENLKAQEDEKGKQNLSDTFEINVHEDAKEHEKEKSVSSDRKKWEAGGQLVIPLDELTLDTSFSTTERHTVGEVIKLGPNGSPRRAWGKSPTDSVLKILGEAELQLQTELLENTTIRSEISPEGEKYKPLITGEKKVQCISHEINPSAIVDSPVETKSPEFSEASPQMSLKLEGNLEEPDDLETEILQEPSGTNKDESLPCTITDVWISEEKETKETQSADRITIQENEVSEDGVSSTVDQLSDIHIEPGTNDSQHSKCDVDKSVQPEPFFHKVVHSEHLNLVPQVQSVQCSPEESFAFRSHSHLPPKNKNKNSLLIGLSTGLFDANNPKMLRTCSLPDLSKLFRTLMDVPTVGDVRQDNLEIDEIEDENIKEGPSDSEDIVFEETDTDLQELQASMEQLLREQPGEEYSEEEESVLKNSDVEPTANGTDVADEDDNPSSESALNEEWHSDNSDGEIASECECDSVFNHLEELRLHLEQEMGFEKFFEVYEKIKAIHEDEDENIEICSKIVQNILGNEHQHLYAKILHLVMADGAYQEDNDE

[3] = biological target: T2, Serine/threonine-protein kinase Nek1 (Homo sapiens); details: at 1 µM
[4] = biological target: T3, Serine/threonine-protein kinase Nek2 (Homo sapiens) (UniProt P51955); details: at 0.1 µM
T3 sequence (whole entry): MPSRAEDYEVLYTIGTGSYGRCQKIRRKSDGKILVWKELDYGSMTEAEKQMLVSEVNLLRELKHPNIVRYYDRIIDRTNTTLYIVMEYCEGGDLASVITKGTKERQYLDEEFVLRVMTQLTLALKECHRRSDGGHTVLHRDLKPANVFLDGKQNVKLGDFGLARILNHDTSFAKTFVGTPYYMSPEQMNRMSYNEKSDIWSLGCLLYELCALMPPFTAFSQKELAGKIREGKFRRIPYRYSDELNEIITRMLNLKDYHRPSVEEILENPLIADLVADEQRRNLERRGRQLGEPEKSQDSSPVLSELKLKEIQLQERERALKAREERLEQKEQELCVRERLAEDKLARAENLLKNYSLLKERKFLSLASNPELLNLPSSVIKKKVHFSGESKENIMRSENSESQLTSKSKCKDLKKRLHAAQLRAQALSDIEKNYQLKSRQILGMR

[5] = biological target: T3, Serine/threonine-protein kinase Nek2 (Homo sapiens); details: at 1 µM
[6] = biological target: Serine/threonine-protein kinase Nek6 (Homo sapiens) (UniProt Q9HC98); details: at 0.1 µM
Chain of Serine/threonine-protein kinase Nek6 (Homo sapiens) (Q9HC98 whole entry): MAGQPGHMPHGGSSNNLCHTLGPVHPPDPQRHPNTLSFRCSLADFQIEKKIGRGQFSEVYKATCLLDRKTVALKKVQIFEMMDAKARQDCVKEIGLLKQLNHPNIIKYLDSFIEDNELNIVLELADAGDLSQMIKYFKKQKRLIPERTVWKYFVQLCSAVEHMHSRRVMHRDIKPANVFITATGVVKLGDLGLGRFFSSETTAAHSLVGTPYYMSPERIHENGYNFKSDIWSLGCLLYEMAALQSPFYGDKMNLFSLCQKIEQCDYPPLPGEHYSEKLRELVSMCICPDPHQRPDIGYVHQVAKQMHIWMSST

[7] = biological target: Serine/threonine-protein kinase Nek6 (Homo sapiens) (UniProt Q9HC98); details: at 1 µM
[8] = biological target: Serine/threonine-protein kinase Nek7 (Homo sapiens) (UniProt Q8TDX7); details: at 0.1 µM
Chain of Serine/threonine-protein kinase Nek7 (Homo sapiens) (Q8TDX7 whole entry, looked up): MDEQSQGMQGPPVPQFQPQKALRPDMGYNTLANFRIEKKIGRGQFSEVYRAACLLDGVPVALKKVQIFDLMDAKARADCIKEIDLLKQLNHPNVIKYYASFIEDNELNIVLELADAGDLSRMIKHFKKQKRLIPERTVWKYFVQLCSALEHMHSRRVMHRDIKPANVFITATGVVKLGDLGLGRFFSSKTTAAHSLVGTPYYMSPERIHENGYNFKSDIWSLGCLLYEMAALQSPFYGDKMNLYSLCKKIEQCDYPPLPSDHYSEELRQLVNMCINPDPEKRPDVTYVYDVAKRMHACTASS

[9] = biological target: Serine/threonine-protein kinase Nek7 (Homo sapiens) (UniProt Q8TDX7); details: at 1 µM
[10] = biological target: T4, Serine/threonine-protein kinase Nek9 (Homo sapiens) (UniProt Q8TD19); details: at 0.1 µM
T4 sequence (whole entry): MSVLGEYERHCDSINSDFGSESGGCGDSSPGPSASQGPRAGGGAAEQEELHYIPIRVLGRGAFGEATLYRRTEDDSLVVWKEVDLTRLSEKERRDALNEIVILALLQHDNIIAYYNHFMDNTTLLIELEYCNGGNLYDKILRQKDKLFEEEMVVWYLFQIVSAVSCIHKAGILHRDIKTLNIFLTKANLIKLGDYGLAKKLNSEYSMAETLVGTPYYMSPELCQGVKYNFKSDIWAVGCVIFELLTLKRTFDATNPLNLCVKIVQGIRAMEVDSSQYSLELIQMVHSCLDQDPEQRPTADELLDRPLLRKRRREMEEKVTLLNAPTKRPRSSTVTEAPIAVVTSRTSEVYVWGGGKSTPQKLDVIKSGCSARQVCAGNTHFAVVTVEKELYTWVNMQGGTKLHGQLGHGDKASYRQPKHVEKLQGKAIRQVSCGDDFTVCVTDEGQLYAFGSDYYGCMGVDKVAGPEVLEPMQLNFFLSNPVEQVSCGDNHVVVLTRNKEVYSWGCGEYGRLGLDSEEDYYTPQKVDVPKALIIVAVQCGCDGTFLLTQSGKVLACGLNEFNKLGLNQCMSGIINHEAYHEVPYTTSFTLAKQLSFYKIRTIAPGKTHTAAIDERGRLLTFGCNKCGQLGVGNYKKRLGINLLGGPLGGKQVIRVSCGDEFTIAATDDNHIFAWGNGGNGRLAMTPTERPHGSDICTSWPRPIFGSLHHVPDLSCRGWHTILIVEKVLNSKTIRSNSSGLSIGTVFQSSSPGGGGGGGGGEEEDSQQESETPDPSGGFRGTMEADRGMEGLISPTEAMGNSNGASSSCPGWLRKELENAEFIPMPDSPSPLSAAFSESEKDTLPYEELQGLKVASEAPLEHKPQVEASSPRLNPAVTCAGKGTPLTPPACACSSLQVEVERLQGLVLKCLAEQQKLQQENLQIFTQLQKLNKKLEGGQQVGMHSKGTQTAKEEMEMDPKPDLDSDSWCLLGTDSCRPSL

[11] = biological target: T4, Serine/threonine-protein kinase Nek9 (Homo sapiens); details: at 1 µM
[12] = biological target: Serine/threonine-protein kinase PLK1 (Homo sapiens) (UniProt P53350); details: at 0.1 µM
Chain of Serine/threonine-protein kinase PLK1 (Homo sapiens) (P53350 whole entry): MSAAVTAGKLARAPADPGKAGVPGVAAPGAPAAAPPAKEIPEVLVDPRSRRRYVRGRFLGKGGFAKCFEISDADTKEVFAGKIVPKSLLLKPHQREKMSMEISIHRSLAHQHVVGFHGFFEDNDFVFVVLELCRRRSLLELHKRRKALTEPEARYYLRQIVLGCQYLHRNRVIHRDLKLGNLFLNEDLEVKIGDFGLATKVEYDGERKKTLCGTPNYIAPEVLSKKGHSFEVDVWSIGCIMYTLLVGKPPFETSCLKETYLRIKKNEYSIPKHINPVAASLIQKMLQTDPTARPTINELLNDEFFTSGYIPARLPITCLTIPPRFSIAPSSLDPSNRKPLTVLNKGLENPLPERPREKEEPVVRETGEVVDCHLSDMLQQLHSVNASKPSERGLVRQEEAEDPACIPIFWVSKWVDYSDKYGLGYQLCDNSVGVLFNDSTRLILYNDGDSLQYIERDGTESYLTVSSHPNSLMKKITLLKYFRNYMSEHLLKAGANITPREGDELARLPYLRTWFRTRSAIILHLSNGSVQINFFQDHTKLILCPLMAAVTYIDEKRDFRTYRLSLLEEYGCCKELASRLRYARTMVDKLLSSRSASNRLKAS

[13] = biological target: Serine/threonine-protein kinase PLK1 (Homo sapiens) (UniProt P53350); details: at 1 µM
[14] = biological target: T5, Dual specificity protein kinase TTK (Homo sapiens) (UniProt P33981); details: at 0.1 µM
T5 sequence (whole entry): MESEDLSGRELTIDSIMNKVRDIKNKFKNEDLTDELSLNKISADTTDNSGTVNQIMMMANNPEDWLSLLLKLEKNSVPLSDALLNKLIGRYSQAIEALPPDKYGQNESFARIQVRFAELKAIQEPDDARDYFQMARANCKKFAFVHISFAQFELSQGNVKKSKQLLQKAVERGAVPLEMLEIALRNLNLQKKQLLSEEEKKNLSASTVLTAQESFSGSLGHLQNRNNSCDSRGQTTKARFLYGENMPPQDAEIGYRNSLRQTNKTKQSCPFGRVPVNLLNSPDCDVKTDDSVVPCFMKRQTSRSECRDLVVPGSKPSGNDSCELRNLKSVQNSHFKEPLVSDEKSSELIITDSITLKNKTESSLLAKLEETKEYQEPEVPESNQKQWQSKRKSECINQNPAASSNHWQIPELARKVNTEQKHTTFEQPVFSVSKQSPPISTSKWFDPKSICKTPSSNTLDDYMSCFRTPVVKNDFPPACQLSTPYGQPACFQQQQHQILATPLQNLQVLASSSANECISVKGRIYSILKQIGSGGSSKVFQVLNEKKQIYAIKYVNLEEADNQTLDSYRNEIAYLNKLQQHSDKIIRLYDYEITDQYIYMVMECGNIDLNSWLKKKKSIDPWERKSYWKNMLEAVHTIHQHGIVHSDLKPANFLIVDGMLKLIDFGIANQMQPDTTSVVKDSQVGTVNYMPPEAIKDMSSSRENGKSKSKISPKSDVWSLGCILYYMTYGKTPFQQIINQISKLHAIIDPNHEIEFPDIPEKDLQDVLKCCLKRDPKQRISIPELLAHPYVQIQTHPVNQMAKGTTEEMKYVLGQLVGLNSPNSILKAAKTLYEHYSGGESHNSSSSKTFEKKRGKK

[15] = test system: T6, Receptor-type tyrosine-protein kinase FLT3 (Homo sapiens), P36888 [D835Y]; details: at 1 µM
T6 sequence (whole entry): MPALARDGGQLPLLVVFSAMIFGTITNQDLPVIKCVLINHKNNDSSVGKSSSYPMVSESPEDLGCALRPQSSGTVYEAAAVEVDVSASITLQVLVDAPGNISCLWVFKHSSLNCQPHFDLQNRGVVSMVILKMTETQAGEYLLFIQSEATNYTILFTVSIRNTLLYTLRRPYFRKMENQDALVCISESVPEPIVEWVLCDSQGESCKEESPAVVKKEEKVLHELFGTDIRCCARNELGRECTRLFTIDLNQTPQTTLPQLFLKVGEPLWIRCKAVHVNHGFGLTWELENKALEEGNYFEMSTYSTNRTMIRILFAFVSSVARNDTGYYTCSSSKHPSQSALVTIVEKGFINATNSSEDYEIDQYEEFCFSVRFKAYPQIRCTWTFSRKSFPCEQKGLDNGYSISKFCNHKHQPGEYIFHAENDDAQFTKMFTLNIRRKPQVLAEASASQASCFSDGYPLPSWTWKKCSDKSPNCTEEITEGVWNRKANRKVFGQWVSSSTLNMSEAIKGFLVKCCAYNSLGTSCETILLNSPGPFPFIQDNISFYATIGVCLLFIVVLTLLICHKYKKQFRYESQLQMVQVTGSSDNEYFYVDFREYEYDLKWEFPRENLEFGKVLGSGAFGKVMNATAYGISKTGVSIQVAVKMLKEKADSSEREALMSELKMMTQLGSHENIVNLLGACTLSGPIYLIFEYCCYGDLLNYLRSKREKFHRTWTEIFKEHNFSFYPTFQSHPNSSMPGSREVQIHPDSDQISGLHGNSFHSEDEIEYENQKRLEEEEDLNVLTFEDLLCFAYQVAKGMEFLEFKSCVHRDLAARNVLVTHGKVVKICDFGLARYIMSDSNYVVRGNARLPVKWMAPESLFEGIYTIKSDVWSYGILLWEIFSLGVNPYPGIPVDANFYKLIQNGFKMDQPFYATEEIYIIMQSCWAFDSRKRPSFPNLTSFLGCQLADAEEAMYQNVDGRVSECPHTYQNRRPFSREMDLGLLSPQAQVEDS

[16] = biological target: Vascular endothelial growth factor receptor 3 (Homo sapiens) (UniProt P35916); details: at 1 µM
Chain of Vascular endothelial growth factor receptor 3 (Homo sapiens) (P35916 whole entry): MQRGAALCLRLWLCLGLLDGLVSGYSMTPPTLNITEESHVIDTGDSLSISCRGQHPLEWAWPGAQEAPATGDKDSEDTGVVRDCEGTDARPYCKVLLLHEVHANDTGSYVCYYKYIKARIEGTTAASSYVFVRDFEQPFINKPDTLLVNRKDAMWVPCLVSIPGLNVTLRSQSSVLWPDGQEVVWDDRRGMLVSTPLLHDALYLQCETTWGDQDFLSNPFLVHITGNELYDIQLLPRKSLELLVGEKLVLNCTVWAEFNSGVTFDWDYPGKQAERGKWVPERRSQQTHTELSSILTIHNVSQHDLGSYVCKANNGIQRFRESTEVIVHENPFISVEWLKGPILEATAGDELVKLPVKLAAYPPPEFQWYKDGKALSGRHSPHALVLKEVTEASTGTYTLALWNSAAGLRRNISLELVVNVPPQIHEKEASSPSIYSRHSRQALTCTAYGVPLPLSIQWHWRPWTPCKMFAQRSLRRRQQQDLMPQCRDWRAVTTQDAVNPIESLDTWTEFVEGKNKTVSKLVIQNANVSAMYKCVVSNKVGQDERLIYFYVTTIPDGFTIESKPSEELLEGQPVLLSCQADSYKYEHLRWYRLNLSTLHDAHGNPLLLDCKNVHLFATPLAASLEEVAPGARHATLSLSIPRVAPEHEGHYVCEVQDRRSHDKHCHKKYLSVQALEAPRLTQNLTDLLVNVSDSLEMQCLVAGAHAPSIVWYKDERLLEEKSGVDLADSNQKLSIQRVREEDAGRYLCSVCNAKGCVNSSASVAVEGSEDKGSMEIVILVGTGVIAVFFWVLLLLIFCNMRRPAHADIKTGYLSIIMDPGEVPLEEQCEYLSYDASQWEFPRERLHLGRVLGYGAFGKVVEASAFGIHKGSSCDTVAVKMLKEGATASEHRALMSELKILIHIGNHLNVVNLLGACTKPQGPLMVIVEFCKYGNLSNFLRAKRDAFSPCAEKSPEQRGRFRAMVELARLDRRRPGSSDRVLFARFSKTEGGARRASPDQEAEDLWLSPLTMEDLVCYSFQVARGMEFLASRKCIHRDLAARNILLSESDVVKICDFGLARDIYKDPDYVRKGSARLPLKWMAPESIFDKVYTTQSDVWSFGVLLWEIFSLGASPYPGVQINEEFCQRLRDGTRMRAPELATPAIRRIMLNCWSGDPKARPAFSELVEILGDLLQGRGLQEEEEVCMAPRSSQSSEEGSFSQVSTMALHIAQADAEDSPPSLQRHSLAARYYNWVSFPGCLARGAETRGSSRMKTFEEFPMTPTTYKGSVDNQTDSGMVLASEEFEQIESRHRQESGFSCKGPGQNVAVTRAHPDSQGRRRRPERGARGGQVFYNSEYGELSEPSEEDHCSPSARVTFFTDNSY

[17] = biological target: Macrophage colony-stimulating factor 1 receptor (Homo sapiens) (UniProt P07333); details: at 0.1 µM
Chain of Macrophage colony-stimulating factor 1 receptor (Homo sapiens) (P07333 whole entry): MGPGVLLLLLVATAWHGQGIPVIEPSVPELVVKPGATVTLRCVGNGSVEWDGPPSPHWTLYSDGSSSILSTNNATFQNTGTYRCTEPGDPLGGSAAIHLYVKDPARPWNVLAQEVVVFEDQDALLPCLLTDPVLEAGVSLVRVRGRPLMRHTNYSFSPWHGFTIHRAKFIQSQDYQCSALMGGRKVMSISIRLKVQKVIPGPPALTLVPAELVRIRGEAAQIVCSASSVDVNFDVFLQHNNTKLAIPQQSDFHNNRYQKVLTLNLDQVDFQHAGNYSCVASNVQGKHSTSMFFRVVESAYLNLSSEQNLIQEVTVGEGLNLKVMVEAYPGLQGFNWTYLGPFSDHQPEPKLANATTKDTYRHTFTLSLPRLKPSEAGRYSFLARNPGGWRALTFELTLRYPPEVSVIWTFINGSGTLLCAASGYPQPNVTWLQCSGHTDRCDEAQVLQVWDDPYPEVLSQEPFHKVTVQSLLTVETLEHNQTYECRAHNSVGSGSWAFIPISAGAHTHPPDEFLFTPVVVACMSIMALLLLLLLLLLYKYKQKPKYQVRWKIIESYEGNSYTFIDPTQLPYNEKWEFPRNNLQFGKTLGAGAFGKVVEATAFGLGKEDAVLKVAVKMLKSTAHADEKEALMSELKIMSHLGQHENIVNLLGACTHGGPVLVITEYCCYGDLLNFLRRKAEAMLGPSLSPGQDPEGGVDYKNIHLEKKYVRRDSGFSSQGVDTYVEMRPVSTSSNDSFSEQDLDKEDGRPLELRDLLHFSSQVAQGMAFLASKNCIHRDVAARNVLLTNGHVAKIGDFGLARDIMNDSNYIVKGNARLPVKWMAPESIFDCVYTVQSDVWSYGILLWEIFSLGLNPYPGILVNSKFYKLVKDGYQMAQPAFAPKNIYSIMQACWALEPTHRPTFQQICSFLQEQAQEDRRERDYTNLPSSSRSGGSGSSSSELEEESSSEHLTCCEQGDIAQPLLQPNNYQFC

[18] = biological target: Macrophage colony-stimulating factor 1 receptor (Homo sapiens) (UniProt P07333); details: at 1 µM
[19] = biological target: Tyrosine-protein kinase Fyn (Homo sapiens) (UniProt P06241); details: at 0.1 µM
Chain of Tyrosine-protein kinase Fyn (Homo sapiens) (P06241 2-537 limits assumed): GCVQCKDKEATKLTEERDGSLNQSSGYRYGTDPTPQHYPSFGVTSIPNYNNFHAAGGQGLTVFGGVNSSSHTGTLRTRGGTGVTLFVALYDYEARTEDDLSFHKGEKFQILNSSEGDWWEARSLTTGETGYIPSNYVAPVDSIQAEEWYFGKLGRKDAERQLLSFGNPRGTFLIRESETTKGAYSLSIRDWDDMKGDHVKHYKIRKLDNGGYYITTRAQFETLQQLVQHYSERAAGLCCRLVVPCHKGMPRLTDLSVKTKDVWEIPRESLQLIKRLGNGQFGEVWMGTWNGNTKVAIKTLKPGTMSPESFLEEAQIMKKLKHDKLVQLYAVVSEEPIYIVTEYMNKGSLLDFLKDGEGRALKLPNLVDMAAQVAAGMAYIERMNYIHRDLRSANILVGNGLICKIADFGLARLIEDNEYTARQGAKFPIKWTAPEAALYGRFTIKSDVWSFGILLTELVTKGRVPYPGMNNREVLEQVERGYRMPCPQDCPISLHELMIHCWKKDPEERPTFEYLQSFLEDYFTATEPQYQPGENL

[20] = biological target: Vascular endothelial growth factor receptor 3 (Homo sapiens) (UniProt P35916); details: at 0.1 µM

| Compound | inhibition [1] [%] | inhibition [2] [%] | inhibition [3] [%] | inhibition [4] [%] | inhibition [5] [%] | inhibition [6] [%] | inhibition [7] [%] | inhibition [8] [%] | inhibition [9] [%] | inhibition [10] [%] | inhibition [11] [%] | inhibition [12] [%] | inhibition [13] [%] | inhibition [14] [%] | inhibition [15] [%] | inhibition [16] [%] | inhibition [17] [%] | inhibition [18] [%] | inhibition [19] [%] | inhibition [20] [%] |
| --- | --- | --- | --- | --- | --- | --- | --- | --- | --- | --- | --- | --- | --- | --- | --- | --- | --- | --- | --- | --- |
| CN(C)CCCNc1nccc(-c2c(-c3ccc(F)cc3)nn3cc(C(F)(F)F)ccc23)n1 | 1.28 | 2.23 | 4.09 | 1.87 | 1.49 | 1.82 | -1.46 | 2.85 | 1.37 | 5.9 | 0.61 | 2.56 | 2.23 | 2.37 | 2.47 | -6.61 | 2.1 | 2.47 | -2.36 |  |
| O=C(NCC1CC1)c1ccc(-c2cccc(C(=O)NC3CC3)c2)cc1 |  | 1.66 | 2.92 | 1.96 | 1.96 | 1.75 | 1.92 | 3.35 | 3.21 | 9.43 | -2.12 | 1.33 | -0.14 | 2.34 | 4.69 | 1.97 | 1.67 | 5.35 | 1.58 | 1.32 |
